# Measured values from the supplement of paper PMC11417369.
# ± gives the standard deviation of the averaged measurements. Over roughly 25,000 sequences, “ln(normalized median fluorescence intensity)” has its median near 10; the highest 2% begin near 12. Shown is part of a subset that was picked to be rich in the highest values.
# System: PfAP2-G AP2 domain (GST-tagged)
# Experiment: gcPBM binding intensity (ln(normalized median fluorescence intensity)); higher = stronger DNA binding
# Summary of the method: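 GST-tagged P. falciparum DNA-binding domains produced in E. coli were incubated for 1 h on an Agilent 4 × 180k array of primer-extended double-stranded 36-bp intergenic genomic probes with negative controls. Binding intensity is the highest Masliner-normalised natural-log median intensity across replicate spots of either probe orientation, with bound protein detected by Alexa488 anti-GST antibody at 488 nm.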
row,Sequence,gcPBM binding intensity (ln)
1,TATTATAATATTTATACACACATAATTTTGATAAAT [CACACA_site583],9.95 ± 0.16
2,CCTCCCATTTTTACACGTACACATTTAAAATAGACT [XGTACX_site5640],11.7 ± 1.1
3,TATTTTAACATTAGGTGTACATACAAAAATAAAAAT [XGTACX_site8577],11.6 ± 0.93
4,GTTTTTGAGTAGTACACACACAATAAGGATGGATTC [CACACA_site3192],11.5 ± 0.97
5,ACATCTAGGCTTATTTTATGATACATGTGAATATAT [TGCATGCA_negctrl_site325],9.79 ± 0.099
6,TAATAAAACATATATACACACATTAGATATACATAT [CACACA_site6897],9.92 ± 0.057
7,AGATATTTTTCTTAAGTACACACTAATTAGAAACTA [CACACA_site7897],11.3 ± 0.93
8,TTTTACTCTTAAAATAATAAAAAATATTCACATTTA [CACACA_negctrl_site1508],9.63 ± 0.085
9,ATACATATATAATTATGTACGTATATTTTATATAAC [XGTACX_site4292],11.6 ± 0.91
10,TATATATTATATATATGTACATAATTCCATGTTTAG [XGTACX_site3943],11.2 ± 0.81
11,TAAAAATATAAATTTTGTACGTAAAAAATGGTTCTT [XGTACX_site1506],11.5 ± 0.93
12,TAAAATAATACAAAATGTACAAAATTTACAAAATGT [XGTACX_site3541],10.5 ± 0.28
13,AATAAAAAAAATTTCTGTACATATATTTATTATATA [XGTACX_site1883],11.1 ± 0.74
14,TGATGCAAGATATATACACACATATAAATATAAATA [CACACA_site7429],9.8 ± 0.042
15,ATTTTATCTTTAAACTGTACGTATTAATATGTAGAA [XGTACX_site3077],11.7 ± 1.1
16,TAATAATATATTTGTAGTACACAATTTTTTATAACT [XGTACX_site3951],11.6 ± 0.89
17,TAAAAAAAAACATATACACACAAAAACGTACACATA [CACACA_site1354],11.8 ± 1.1
18,ATAACTTTTGCGCGTACACACATTTATCCTCTTTAT [CACACA_site209],11.7 ± 0.96
19,ATACAATAAAGGTGTACACATATATGATGCAAGATG [CACACA_site5897],11.7 ± 0.93
20,ATAATAAACATATATGTACACACATATACATATATA [CACACA_site8924],11.3 ± 0.94
21,ATATTGTAAGTAAACACACACACATATATATGTATA [CACACA_site8124],9.955 ± 0.035
22,AATACAATATAAAGGTGTACATATATATATATATAT [XGTACX_site68],11.4 ± 0.9
23,AAAAAAATAAAACACATACATATATGTATATATATA [GTGCAC_negctrl_site390],9.77 ± 0.2

row,Sequence,gcPBM binding intensity (ln)
1,TTATATATTTATAAATGTACATATAATTTTTTTATA [XGTACX_site4696],11.1 ± 0.67
2,AATGGAAATTTTTCTTGTACACATATATGACATGTT [XGTACX_site1691],11.3 ± 0.86
3,TATTTTTTAAAAAAATGTCATAAAATTTCTTTTTTC [XGTACX_negctrl_site271],9.9
4,TATATAAAGCATTGTAGTACTACCAATATTTTTTTT [XGTACX_site3523],11.6 ± 1
5,AATTATTAAATATGTACACACGTACATTTTATAAAT [CACACA_site5341],11.6 ± 1
6,CTTTAACCATATATGTGTACGTATTTTATTCATATT [XGTACX_site6212],11.8 ± 1.1
7,AAAGAAGGGAAACACACACACACACCCACAAAAAAA [CACACA_site3766],10.3 ± 0.33
8,TATTGTATTTAATAAACACACAATATTAAAAATATA [CACACA_site4725],9.91 ± 0.16
9,TATATATATATATATACACACATTTTTAATGATAAA [CACACA_site2695],10.1 ± 0.37
10,ATCTTTCGTACATGTACACACAGAAAAAAAAAAAAA [CACACA_site2502],11.5 ± 1
11,GTATGTATGTATGTATGTACGTATGTATGTATATAT [XGTACX_site3369],11.6 ± 0.98
12,ATTTATATATATGTATGTACGTATGTGTGTATATGT [XGTACX_site7587],11.4 ± 0.88
13,ATGACATGTTCTAAATGTACATTTTTTAACCCTTTT [XGTACX_site1858],10.8 ± 0.4
14,TATATATGTATCAAGTGTACAGTTTTAAAAAAAAAA [XGTACX_site6011],11.4 ± 0.87
15,CATTTTATTTTAATATGTACTTAAAGAAAAAAAATT [XGTACX_site7670],11.2 ± 0.82
16,AAATTATTTCTTTGCGCATGTAGCTTTTATACTATT [TGCATGCA_site819],9.98 ± 0.16
17,TTTTTTTTTTTTTTTACACACATTTGAATAACTTTA [CACACA_site6810],9.75 ± 0.34
18,TAAATTATAACGTGCACACATATTTAAAATGAAATG [CACACA_site2820],10.6 ± 0.45
19,ATATTTTTTTTTTCGTGTACGCATAAATATATCTAA [XGTACX_site3360],11.6 ± 0.95
20,AGTTTCCATATGAGGTGTACATATATAATTTATTAT [XGTACX_site2369],11.6 ± 0.71
21,TTATTAAAAATGTATTGTACAAATTTATTAGTAAAT [XGTACX_site4799],11 ± 0.52
22,TATAAAATATAAATTTGTACATATAAAATATTTTAT [XGTACX_site7462],10.8 ± 0.53
